# Values joined by “and” are separate entries in the source; they are usually repeats but may differ in a detail not shown here. Equal values may be shown once. More than one record can exist for a structure, and the calls need not agree. Active and inactive are the calls of the source. The calls were made as follows: active = hit-call score of the fitted dose curve at least 0.9, where 1 is the maximum; inactive = score below 0.9.
# Assays:
# [1] = read-out: Interleukin-8 (IL8), CXCL8 (gene 3576); test: BSK_MyoF_IL8: BioMAP Diversity Plus: MyoF Assay for Interleukin-8 (IL8) Biomarker Activity (AID 2284261); settings: primary human lung fibroblasts
# Procedure, shortened: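 IL-8 levels were measured by ELISA in human lung fibroblasts harvested 24 h after compound addition. Responses were analysed as gain of signal over the DMSO baseline.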
# [2] = BSK_MyoF_SRB: Viability Assessment in the BioMAP Diversity Plus: MyoF Assay (AID 2284267); settings: primary human lung fibroblasts;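 also: total protein by SRB absorbance in parallel cultures as cytotoxicity measure; cells assessed 24 h after compound addition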
# Procedure, shortened: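 Cytotoxicity in primary human lung fibroblasts is gauged by SRB total-protein staining 24 h after dosing, with DMSO as the negative control.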
# [3] = read-out: Matrix Metallopeptidase 1 (MMP1), MMP1 (gene 4312); test: BSK_MyoF_MMP1: BioMAP Diversity Plus: MyoF Assay for Matrix Metallopeptidase 1 (MMP1) Biomarker Activity (AID 2284268); settings: primary human lung fibroblasts
# Procedure, shortened: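 Lung fibroblast cultures were dosed with test chemicals and, after 24 h, MMP1 levels were measured by ELISA; responses were referenced to DMSO and analysed for increases.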
# [4] = read-out: TIMP metallopeptidase inhibitor 1 (TIMP1), TIMP1 (gene 7076); test: BSK_MyoF_TIMP1: BioMAP Diversity Plus: MyoF Assay for TIMP metallopeptidase inhibitor 1 (TIMP1) Biomarker Activity (AID 2284269); settings: primary human lung fibroblasts
# Procedure, shortened: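 ELISA read-out of TIMP-1 from primary human lung fibroblast cultures 24 h after compound dosing; gain of signal relative to DMSO vehicle baseline defines activity.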
# [5] = read-out: Interleukin-8 (IL8), CXCL8 (gene 3576); test: BSK_KF3CT_IL8: BioMAP Diversity Plus: KF3CT Assay for Interleukin-8 (IL8) Biomarker Activity (AID 2284254); settings: primary human keratinocytes with fibroblasts
# Procedure, shortened: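 Chemicals were added to co-cultured human keratinocytes and foreskin fibroblasts, incubated 24 h, then IL-8 was quantified by ELISA. Cytotoxicity was tracked by sulforhodamine B total-protein staining in parallel cultures.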
# [6] = read-out: Intercellular Adhesion Molecule 1 (ICAM1), ICAM1 (gene 3383); test: BSK_BE3C_ICAM1: BioMAP Diversity Plus: BE3C Assay for Intercellular Adhesion Molecule 1 (ICAM1) Biomarker Activity (AID 2284278); settings: primary human bronchial epithelial cells
# Procedure, shortened: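 Measured by ELISA: ICAM-1 expressed by primary human bronchial epithelial cells 24 h after compound treatment, with upward-direction fitting versus DMSO vehicle.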
# [7] = read-out: Interferon-inducible T-cell alpha chemoattractant (ITAC), CXCL11 (gene 6373); test: BSK_BE3C_ITAC: BioMAP Diversity Plus: BE3C Assay for Interferon-inducible T-cell alpha chemoattractant (ITAC) Biomarker Activity (AID 2284279); settings: primary human bronchial epithelial cells
# Method: BSK_BE3C is a cell-based, multiplexed-readout assay that uses bronchial epithelial cell, a human lung primary cell, with measurements taken at 24 hours after chemical dosing in a 96-well plate.BSK_BE3C_ITAC is an assay component measured in the BSK_BE3C assay. It measures I-TAC antibody related to regulation of gene expression using ELISA technology.Data from the assay component BSK_BE3C_ITAC was analyzed at the endpoint, BSK_BE3C_ITAC, in the positive analysis fitting direction relative to DMSO as the negative control and baseline of activity. Using a type of binding reporter, gain or loss-of-signal activity can be used to understand protein changes. To generalize the intended target to other relatable targets, this assay endpoint is annotated to the 'cytokine' intended target family, where the subfamily is 'chemotactic factor'.
# The levels of cell surface (or secreted, indicated by the prefix "s") biomarker endpoints were measured by ELISA. Overt cytotoxicity to cells in confluent adherent cultures (all systems other than the BT system) was assessed by measuring total protein levels using sulforhodamine B (SRB) staining in parallel cultures at the time of biomarker measurements, indicated as SRB endpoints. For proliferation assays for adherent cell types, individual cell types are cultured at sub-confluence and relative cell numbers quantified by SRB staining at time points optimized for each system (48 h: 3C and CASM3C systems; 72 h: BT and HDF3CGF systems; 96 h: SAg system). SRB was performed by staining cells with 0.1% SRB after fixation with 10% TCA and reading wells at 560 nm.Viability and proliferation of PBMC (T cells) was quantified by Alamar Blue reduction for the SAg and BT systems. For PBMC viability (referred to as PBMC Cytotoxicity within the assay endpoint names), cells were plated (75,000/well in a 96-well plate) and then chemical samples added for 1 h before addition of activators, SEB and TSST-1 (20 ng/mL final concentration each). Cells were incubated for 90 h. Then, Alamar Blue (20 uL/well) (Invitrogen, Cat DAL1100) was added for 6 h, and the plates were read with a fluorescence microplate reader at 546/580 nm (excitation/emission). For PBMC proliferation, cells were plated and activated as above but incubated for only 16 h prior to addition of Alamar Blue. Plates were read after 6 h.
# [8] = read-out: Interleukin-8 (IL8), CXCL8 (gene 3576); test: BSK_BE3C_IL8: BioMAP Diversity Plus: BE3C Assay for Interleukin-8 (IL8) Biomarker Activity (AID 2284280); settings: primary human bronchial epithelial cells
# Procedure, shortened: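 IL-8 signal gain, normalised to DMSO vehicle, was scored after a 24 h chemical exposure of primary human bronchial epithelial cells, with detection by ELISA.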
# [9] = read-out: Epidermal growth factor receptor (EGFR), EGFR (gene 1956); test: BSK_BE3C_EGFR: BioMAP Diversity Plus: BE3C Assay for Epidermal growth factor receptor (EGFR) Biomarker Activity (AID 2284281); settings: primary human bronchial epithelial cells
# Procedure, shortened: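 Compound is added to human bronchial epithelial cells, cells incubate 24 h, then EGFR is detected by ELISA. Values reflect positive-direction fitting relative to DMSO.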
# KRT18 (gene 3875) = test: BSK_BE3C_Keratin818: BioMAP Diversity Plus: BE3C Assay for Keratin 818 Biomarker Activity (AID 2284282); settings: primary human bronchial epithelial cells
# Procedure, shortened: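 BE3C: human bronchial epithelial primary cells, 24 h exposure, Keratin 8/18 ELISA; DMSO = negative control/baseline; cytotoxicity by parallel SRB stain (0.1% SRB after 10% TCA fixation, 560 nm).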
compound,measurement,setting,value
COc1ccc2nc(N)sc2c1,outcome,[1],inactive
same,outcome,[2],inactive
same,outcome,[3],inactive
same,outcome,[4],inactive
CCOC(=O)c1ccccc1C(=C1C=C(Br)C(=O)C(Br)=C1)c1cc(Br)c(O)c(Br)c1,outcome,[5],inactive
same,AC50,[6],5.49 µM (active) and 5.66 µM (active)
same,AC50,[7],3.9 µM (active) and 3.63 µM (active)
same,AC50,[8],7.85 µM (active) and 7.6 µM (active)
same,outcome,[9],inactive
same,AC50,KRT18 (gene 3875),3.98 µM (active) and 4.84 µM (active)
CCOc1nc(F)cc2nc(S(=O)(=O)Nc3c(Cl)cccc3C(=O)OC)nn12,outcome,[1],inactive
same,outcome,[2],inactive
same,outcome,[3],inactive
same,outcome,[4],inactive
C#CC1(O)CC[C@H]2[C@@H]3CCC4=CCCC[C@@H]4[C@H]3CC[C@@]21C (stereo not given in full),AC50,[1],30.4 µM (active)
same,AC50,[2],30.1 µM (active)
same,outcome,[3],inactive
same,AC50,[4],33.1 µM (active)
C=CC=CC=CCCCCC,outcome,[1],inactive
same,outcome,[2],inactive
same,outcome,[3],inactive
same,outcome,[4],inactive
C/C=C\C/C=C/CCCCCCCCOC(C)=O,outcome,[1],inactive
same,outcome,[2],inactive
same,outcome,[3],inactive
same,outcome,[4],inactive
C=CCOc1c(Br)cc(Br)cc1Br,outcome,[1],inactive
same,AC50,[2],27.7 µM (active)
same,outcome,[3],inactive
same,AC50,[4],31.2 µM (active)
O=c1c2ccccc2oc2ccccc12,outcome,[1],inactive
same,outcome,[2],inactive
same,outcome,[3],inactive
same,outcome,[4],inactive
COCc1c(C(C)C)nc(C(C)C)c(/C=C/[C@@H](O)C[C@@H](O)CC(=O)O)c1-c1ccc(F)cc1,AC50,[3],0.0515 µM (active)
same,outcome,[4],inactive
CC1OC1C1CCC2(C)OC2C1 (stereo not given),outcome,[1],inactive
same,outcome,[2],inactive
same,outcome,[3],inactive
same,outcome,[4],inactive
CCCCCCCCc1ccc(Nc2ccc(CCCCCCCC)cc2)cc1,outcome,[1],inactive
same,outcome,[2],inactive
same,outcome,[3],inactive
same,outcome,[4],inactive
CCCCC(CC)COC(=O)c1ccccc1O (stereo not given),outcome,[1],inactive
same,outcome,[2],inactive
same,AC50,[3],10 µM (active)
same,outcome,[4],inactive
CN1C(=O)N(C)C(O)C1O (stereo not given),outcome,[5],inactive
same,outcome,[6],inactive
same,outcome,[7],inactive
same,outcome,[8],inactive
same,outcome,[9],inactive
same,outcome,KRT18 (gene 3875),inactive
S=C(NC1CCCCC1)NC1CCCCC1,outcome,[1],inactive
same,outcome,[2],inactive
same,outcome,[3],inactive
same,outcome,[4],inactive
Nc1ccc(N)c(Cl)c1,outcome,[5],inactive
same,outcome,[6],inactive
same,outcome,[7],inactive
same,AC50,[8],5.71 µM (active)
same,outcome,[8],inactive
same,outcome,[9],inactive
same,outcome,KRT18 (gene 3875),inactive
CCCCC(CC)COCC1CO1 (stereo not given),outcome,[5],inactive
same,outcome,[6],inactive
same,outcome,[7],inactive
same,outcome,[8],inactive
same,outcome,[9],inactive
same,outcome,KRT18 (gene 3875),inactive
c1ccc(-c2ccccn2)nc1,outcome,[1],inactive
same,outcome,[2],inactive
same,outcome,[3],inactive
same,outcome,[4],inactive
O=C1CCCN1CCO,outcome,[5],inactive
same,outcome,[6],inactive
same,outcome,[7],inactive
same,outcome,[8],inactive
same,outcome,[9],inactive
same,outcome,KRT18 (gene 3875),inactive
O=Nc1ccc(O)cc1,outcome,[1],inactive
same,outcome,[2],inactive
same,outcome,[3],inactive
same,outcome,[4],inactive
CCCCCCCCCCCCCCCC[N+](C)(C)CC,outcome,[1],inactive
same,AC50,[2],1.39 µM (active)
same,AC50,[3],9.34 µM (active)
same,AC50,[4],2.73 µM (active)
O=C(Cl)c1cc(C(=O)Cl)cc(C(=O)Cl)c1,AC50,[2],34.7 µM (active)
same,AC50,[3],31.9 µM (active)
same,AC50,[4],31.2 µM (active)
CC(C)(c1cc(Br)c(OCCO)c(Br)c1)c1cc(Br)c(OCCO)c(Br)c1,AC50,[1],10.6 µM (active)
same,AC50,[2],5.78 µM (active)
same,AC50,[3],9.32 µM (active)
same,AC50,[4],9.33 µM (active)
C=CC(=O)OCC(Br)CBr (stereo not given),outcome,[1],inactive
same,AC50,[2],20 µM (active)
same,outcome,[3],inactive
same,AC50,[4],20 µM (active)
O=C(Nc1ccccc1SSc1ccccc1NC(=O)c1ccccc1)c1ccccc1,outcome,[1],inactive
same,outcome,[2],inactive
same,outcome,[3],inactive
same,outcome,[4],inactive
CO[Si](OC)(OC)c1ccccc1,outcome,[5],inactive
same,outcome,[6],inactive
same,outcome,[7],inactive
same,outcome,[8],inactive
same,outcome,[9],inactive
same,outcome,KRT18 (gene 3875),inactive
c1ccc2c(c1)ccc1cc3c(ccc4ccccc43)cc12,outcome,[1],inactive
same,outcome,[2],inactive
same,outcome,[3],inactive
same,outcome,[4],inactive
CCO[Si](C)(OCC)OCC,outcome,[5],inactive
same,outcome,[6],inactive
same,outcome,[7],inactive
same,outcome,[8],inactive
same,outcome,[9],inactive
same,outcome,KRT18 (gene 3875),inactive
c1ccc2c(c1)ccc1ncccc12,outcome,[1],inactive
same,outcome,[2],inactive
same,outcome,[3],inactive
same,outcome,[4],inactive
CCO[Si](CCCN=C=O)(OCC)OCC,outcome,[1],inactive
same,outcome,[2],inactive
same,outcome,[3],inactive
same,outcome,[4],inactive
C=CCOCC(O)CCl (stereo not given),outcome,[1],inactive
same,outcome,[2],inactive
same,outcome,[3],inactive
same,outcome,[4],inactive
N#[N+]c1ccc2c(S(=O)(=O)[O-])cccc2c1O,outcome,[1],inactive
same,outcome,[2],inactive
same,outcome,[3],inactive
same,outcome,[4],inactive
CCCCNc1ccc(NCCCC)c2c1C(=O)c1ccccc1C2=O,outcome,[1],inactive
same,outcome,[2],inactive
same,outcome,[3],inactive
same,outcome,[4],inactive
CCCCC/C=C\C/C=C\CCCCCCCC(=O)OC,outcome,[1],inactive
same,outcome,[2],inactive
same,AC50,[3],31.2 µM (active)
same,outcome,[4],inactive
CC(C)C(=O)C(C)C,outcome,[1],inactive
same,outcome,[2],inactive
same,outcome,[3],inactive
same,outcome,[4],inactive
C=C[Si](OC(C)=O)(OC(C)=O)OC(C)=O,outcome,[5],inactive
same,outcome,[6],inactive
same,outcome,[7],inactive
same,outcome,[8],inactive
same,outcome,[9],inactive
same,outcome,KRT18 (gene 3875),inactive
O=C(c1ccc(O)cc1)c1ccc(O)cc1O,outcome,[5],inactive
same,outcome,[6],inactive
same,outcome,[7],inactive
same,outcome,[8],inactive
same,outcome,[9],inactive
same,outcome,KRT18 (gene 3875),inactive

# Source: PubChem BioAssay (EPA / NIEHS)
